Results with a measured potency or affinity are listed apart. Active and inactive are the calls of the source.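 How the source made its calls: active means falling luciferase signal whose fitted half-maximal concentration is at most twice the top tested dose; inconclusive means flat inhibition between 30 and 70% or a poor curve fit; inactive means the rest.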
Assay: off-target signal loss in HeLa-CEM21 co-culture – HeLa F-luc CTL cells, cherry-picked, counter-screen for HIV-1 Env fusion inhibitor project, dose response (AID 652040);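 further: 0% = median of neutral control wells and -100% = doxycycline 40 µg/mL wells; more negative values mean stronger loss of luciferase signal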
Details: HeLa-F-luc CTL cells with CEM21, firefly luciferase counterscreen; series mostly up to 35 µM; activity change, negative = inhibition: at the top concentration

Row | SMILES | activity change, negative = inhibition
1 | COc1ccc(Nc2ncc(C(=O)N3CCN(c4ccc(F)cc4)CC3)c3ccccc23)cc1 | -2.35% (inactive)
2 | CCOc1ccc(NC2c3ccccc3C(=O)N2Cc2ccco2)cc1 (stereo not given) | 57.3% (inactive)
3 | COc1ccc(N2CCN(C(=O)C3CCC(Cn4c(=S)[nH]c5ccccc5c4=O)CC3)CC2)cc1 (stereo not given) | -0.686% (inactive)
4 | COc1cccc(CNc2nc(NCc3ccccc3OC)nc3ccsc23)c1 | 10.7% (inactive)
5 | CCOC(=O)C(C)Oc1cccc2c(=O)n(CC(=O)NCCc3ccc(OC)c(OC)c3)ccc12 (stereo not given) | 33.2% (inactive)
6 | N#Cc1c(NCc2ccccc2)ccnc1NCc1cccnc1 | -7.24% (inactive)
7 | CCN(CCn1cccn1)C(=O)CC1C(=O)NCCN1CCc1ccccc1 (stereo not given) | 29.3% (inactive)
8 | COCC(C)n1c(-c2ccc3c(c2)NC(=O)CO3)csc1=Nc1ccc(OC(F)F)cc1 (stereo not given) | 3.74% (inactive)
9 | CCCc1cc(=O)n2[nH]cc(-c3ccc(Cl)cc3)c2n1 | -1.1% (inactive)
10 | COc1cc(-c2c(-c3cc(OC)c(OC)c(OC)c3)noc2C)ccc1F | 65.9% (inactive)
11 | CC1CCC(C(C)C)C(OC(=O)Cn2c(-c3ccccc3)[n+](C)c3ccccc32)C1 (stereo not given) | 15.1% [at 16 µM] (inactive)
12 | COc1ccc2c(c1)[nH]c1c(N3CCN(Cc4ccc5c(c4)OCO5)CC3)ncnc12 | 66.4% (inactive)
13 | O=C(Nc1ccc(CN2CCOCC2)cc1)c1ccc(-c2cccc(Cl)c2)o1 | 77.5% (inactive)
14 | COc1ccccc1OCC(=O)c1[nH]c(C)c(C(C)=O)c1C | -10% (inactive)
15 | COc1ccc2c(C)nc(Nc3nc(C)c(C)c(=O)[nH]3)nc2c1 | 156% [at 16 µM] (inactive)
16 | COc1ccc(CCNC(=O)COC(=O)c2cccn2C)cc1 | 16.6% (inactive)
17 | CC1CCN(S(=O)(=O)c2cc(C(=O)N3CCN(c4ccccc4)CC3)ccc2Br)CC1 | 0.151% (inactive)
18 | Cc1ccc2[nH]c3c(N4CCN(Cc5ccccc5)CC4)ncnc3c2c1 | 7.7% (inactive)
19 | O=C(NNS(=O)(=O)c1ccc(F)cc1F)C1Cc2c(ccc3ccccc23)O1 (stereo not given) | 14.4% (inactive)
20 | c1csc(-c2csc3ncnc(NCCCN4CCOCC4)c23)c1 | -9.92% (inactive)

Row | SMILES | activity change, negative = inhibition
21 | Cc1nc2ccccc2c2oc(C(=O)NCc3ccc4c(c3)OCO4)cc12 | 36% (inactive)
22 | Cn1cc(S(=O)(=O)N2CCOCC2)cc1C(=O)Nc1cccc(Cl)c1 | 4.09% (inactive)
23 | COC(=O)[C@@]12CCCN1[C@H](c1ccc(-c3ccc(F)cc3)c(OC)c1)[C@H]1C(=O)N(C)C(=O)[C@H]12 | 2.62% (inactive)
24 | COc1ccc(CCNC(=O)C2CCCN(Cc3nc(-c4cccc(Cl)c4)oc3C)C2)cc1OC (stereo not given) | 29.1% (inactive)
25 | Oc1ccc(C=NNc2ccccn2)c(O)c1 | 42.6% [at 16 µM] (inactive)
26 | Cc1ccc(-n2nnnc2SCn2nnc3ccccc3c2=O)c(C)c1 | 6.64% (inactive)
27 | COC(=O)c1ccc(NC(=O)c2ccc(CN3CCOCC3)cc2)cc1 | -10.9% (inactive)
28 | CCN1C(=O)[C@H]2[C@@H](c3ccc(C(F)(F)F)cc3)N[C@]3(CCCN(Cc4ccccc4)C3=O)[C@H]2C1=O | 40.7% (inactive)
29 | CC(C)CN(C(=O)c1ccc(S(=O)(=O)N2CCCCC2)cc1)C1CCS(=O)(=O)C1 (stereo not given) | 30.9% (inactive)
30 | COC(=O)C[C@H]1C=C[C@H](NC(=O)c2ccccn2)[C@@H](CO)O1 | -2.51% (inactive)
31 | Cc1[nH]c2ccccc2c1/C=N\NC(=O)c1ccccc1Cl | 34.2% (inactive)
32 | O=C(Nc1nc(COc2ccccc2)cs1)C12CC3CC(CC(C3)C1)C2 | 41.1% (inactive)
33 | COc1ccc(-c2cc(C(=O)NNC(=S)NC(=O)c3c(-c4ccccc4)noc3C)[nH]n2)cc1 | 1.89% (inactive)
34 | C[C@@H]1CN([C@H](C)CO)S(=O)(=O)c2ccc(C#Cc3cccc(F)c3)cc2O[C@@H]1CN(C)C(=O)CN1CCOCC1 | 40% (inactive)
35 | O=C(NNC(=O)C(c1ccccc1)c1ccccc1)c1ccccn1 | 49.4% (inactive)
36 | Cc1ccccc1OCCCCn1cnc2ccccc21 | -0.516% [at 16 µM] (inactive)
37 | Cc1cc2ncn(S(=O)(=O)N3CCCCC3)c2cc1C | 3.5% (inactive)
38 | CC(C)n1c(NCCc2ccccc2)nc2c1c(=O)n(C)c(=O)n2C | -8.83% (inactive)
39 | CCCn1c(Nc2nc3ccccc3n2C)nc2ccccc21 | 21.1% [at 16 µM] (inactive)
40 | COc1ccc(NS(=O)(=O)c2ccc3c(c2)OCCO3)cc1OC | -7.49% (inactive)
